C diff HTS: blocks growth of Clostridium difficile; growth activity, negative = inhibition, % at 16 µg/mL (by protocol); 86,000 compounds, 0.25% hits; AID 1259249; Clostridium difficile clinical isolate growth, OD600, 24 h; active compounds read low;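 active = mean growth activity at or below -80% and every replicate also at or below -80%; inconclusive = mean at or below -80% but some replicate above -80%; inactive = mean growth activity above -80%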
Tcruzi prolif: T. cruzi proliferation inhibition. T. cruzi beta-gal in NIH3T3, GalScreen luminescence, 90 h. inhibition, % at 8.34 µM. 77,000 compounds, 5.9% hits. AID 624255;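 active = mean inhibition above about 93%, with at least 55% of replicates each passing it, limit read from the data, passing the limit was not always enough; inconclusive = only one of those two conditions holds; inactive = neither condition holds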
Pf Dd2 inh: P. falciparum Dd2 growth inhibition; SYBR Green, 72 h; active compounds read low; activity change, % at 10 µM; 94,000 compounds, 2.3% hits; AID 1159554; in the data active = activity change below about -80%; inconclusive = no clear call, values can overlap the other calls
A number is an active result; n = inactive; u = inconclusive; x = not tested or not shown. An excerpt weighted towards active compounds, which were near 6.8% of everything screened.

SMILES | C diff HTS | Tcruzi prolif | Pf Dd2 inh
C[C@@H](NC(=O)C[C@H]1C[C@@H]2c3cc(NS(=O)(=O)c4ccc(F)cc4)ccc3O[C@@H]2[C@H](CO)O1)c1ccccc1 | n | n | -98.9
Cc1ccc(S(=O)(=O)N(C)C[C@@H]2Oc3ncc(C#CCN(C)C)cc3C(=O)N([C@H](C)CO)C[C@@H]2C)cc1 | n | n | n
C[C@H](CO)N1C[C@H](C)[C@@H](CN(C)Cc2ccc(Cl)c(Cl)c2)Oc2c(NC(=O)Nc3ccc(F)cc3)cccc2C1=O | x | n | n
COc1ccc(NC(=O)N(C)C[C@H]2Oc3ccc(NS(=O)(=O)c4ccc(C)cc4)cc3C(=O)N([C@H](C)CO)C[C@H]2C)cc1 | x | n | n
CCCC(=O)N1CC2(C1)CN(S(=O)(=O)c1ccc(C)cc1)[C@@H](CO)c1[nH]c3cc(OC)ccc3c12 | n | x | -87
C[C@H](O)C#Cc1cnc2c(c1)C(=O)N([C@@H](C)CO)C[C@H](C)[C@H](CN(C)C(=O)Nc1ccc(F)cc1)O2 | n | n | n
COCC(=O)N1CC[C@@H]2[C@@H](CO)Nc3ccc(C#Cc4ccccc4)cc3[C@@H]21 | n | n | n
CCCN(C)C[C@H]1OCCCC[C@@H](C)Oc2ccc(NC(=O)C3CCCCC3)cc2C(=O)N([C@H](C)CO)C[C@H]1C | n | n | n
O=C(Nc1nccs1)[C@H]1[C@H](CO)[C@H]2Cn3c(ccc(-c4cncnc4)c3=O)[C@H]2N1CC1CCCC1 | n | n | x
C[C@@H]1CN([C@@H](C)CO)C(=O)c2cccc(NC(=O)Nc3ccc(F)cc3)c2O[C@H]1CN(C)Cc1ccc(C(=O)Nc2ccccc2N)cc1 | n | x | -82
O=C(c1ccc(F)cc1)N1CCCCN2[C@H](C1)[C@H](c1ccc(-c3ccc(F)cc3)cc1)[C@@H]2CO | n | n | n
COc1ccc(S(=O)(=O)Nc2ccc3c(c2)C(=O)N([C@@H](C)CO)C[C@H](C)[C@@H](CN(C)C(=O)NC2CCCCC2)OCCCC[C@@H](C)O3)cc1 | n | n | -87
O=C(Cc1ccncc1)N1CC[C@@H]2[C@H]1c1cc(Br)ccc1N[C@@H]2CO | n | n | n
COc1ccc(NC(=O)Nc2cccc3c2O[C@H](CN(C)Cc2ccc(-c4ccccc4)cc2)[C@@H](C)CN([C@@H](C)CO)C3=O)cc1 | n | x | -86.2
Cc1cccc(-c2ccc([C@@H]3[C@H](CO)N4C(=O)CN(C(=O)c5cccnc5)C[C@@H]34)cc2)c1 | n | x | n
C[C@@H]1CN([C@H](C)CO)S(=O)(=O)c2ccc(-c3ccc(F)cc3)cc2O[C@H]1CN(C)C(=O)C1CCCCC1 | n | n | n
CCNC(=O)[C@H]1[C@H](CO)[C@H]2Cn3c(ccc(C4=CCCCC4)c3=O)[C@H]2N1C(=O)CC1CC1 | n | n | n
O=C(C[C@@H]1C[C@H]2c3cc(NC(=O)CC4CC4)ccc3O[C@H]2[C@H](CO)O1)NCc1ccc(Cl)cc1 | x | n | n
C[C@H](CO)N1C[C@H](C)[C@H](CN(C)Cc2ccc(C(=O)Nc3ccccc3N)cc2)Oc2ccc(NC(=O)Cc3ccccc3)cc2C1=O | n | x | -84.4
C[C@@H]1CCCCO[C@H](CN(C)Cc2ccc(C(F)(F)F)cc2)[C@H](C)CN([C@@H](C)CO)C(=O)c2cc(NC(=O)CCCN(C)C)ccc2O1 | n | n | -89
C[C@H]1CN([C@@H](C)CO)C(=O)c2cc(C#CCc3ccccc3)cnc2O[C@H]1CN(C)Cc1cccc(F)c1 | x | n | n
O=C(C[C@@H]1CC[C@H](NS(=O)(=O)c2ccccc2)[C@H](CO)O1)N1CCC(Cc2ccccc2)CC1 | n | x | n
C[C@H]1CCCCO[C@H](CN(C)C(=O)Cc2ccccc2)[C@@H](C)CN([C@@H](C)CO)C(=O)c2cc(NS(=O)(=O)c3ccc(Cl)cc3)ccc2O1 | n | n | n
C[C@H](CO)N1C[C@H](C)[C@H](CN(C)C(=O)C2CCCCC2)Oc2cc(C3=CCCC3)ccc2S1(=O)=O | n | n | n
N#C[C@@H]1[C@H](c2ccccc2-c2cccc(F)c2)[C@H](CO)N1C(=O)CN1CCOCC1 | n | x | n
SMILES | C diff HTS | Tcruzi prolif | Pf Dd2 inh
CN(C)CC#Cc1cccc(-c2nc(C(=O)N[C@@H]3CCN(Cc4ccccc4)C3)cc3c2[C@H](CCO)N(S(=O)C(C)(C)C)C3)c1 (stereo partly specified) | n | x | -85.3
CC[C@@H](C)[C@@H](CO[C@@H](Cc1ccccc1)C(=O)N[C@@H](CCS(C)(=O)=O)C(=O)OC(C)C)NCC(N)CS (stereo partly specified) | n | x | x
Cc1ccc(S(=O)(=O)Nc2ccc3c(c2)C(=O)N([C@@H](C)CO)C[C@@H](C)[C@H](CN(C)S(=O)(=O)c2cccs2)OCCCC[C@H](C)O3)cc1 | n | x | x
COc1ccc2c3c([nH]c2c1)[C@H](CO)N(S(=O)(=O)c1ccc(C)cc1)CC31CCN(C(=O)Cc2cccnc2)CC1 | n | x | -86
C[C@@H]1CN([C@H](C)CO)S(=O)(=O)c2ccc(C#Cc3ccncc3)cc2O[C@H]1CN(C)S(=O)(=O)c1ccc(F)cc1 | n | n | -86.3
O=C(C[C@H]1C=C[C@@H](NS(=O)(=O)c2ccccc2)[C@H](CO)O1)N1CCc2ccccc2C1 | n | n | n
COc1cccc(-c2ccc3c(c2)[C@@H]2[C@@H](CCN2C(=O)C2CCCC2)[C@H](CO)N3)c1 | n | x | -86
CC(C)CC#Cc1ccc2c(c1)O[C@H](CN(C)C(=O)C1CCC1)[C@H](C)CN([C@H](C)CO)S2(=O)=O | n | n | n
C[C@@H]1CCCCO[C@H](CN(C)C(=O)Nc2ccccc2)[C@H](C)CN([C@H](C)CO)C(=O)c2cc(NC(=O)C3CCCCC3)ccc2O1 | x | n | -86.6
C/C=C/c1ccc([C@@H]2[C@@H](CNC(=O)CC3CC3)N(C(C)=O)[C@H]2CO)cc1 | n | n | n
CCCN(C)C[C@H]1Oc2cc(C#Cc3ccncc3)ccc2S(=O)(=O)N([C@H](C)CO)C[C@H]1C | n | x | n
O=C(C[C@H]1CC[C@@H]2[C@H](COC[C@H](O)CN2C(=O)c2ccccc2F)O1)NCc1ccc(Cl)cc1 | x | n | n
COc1ccccc1C#Cc1ccc([C@@H]2[C@@H](CO)N3CCCCN(C(=O)C4CCC4)C[C@H]23)cc1 | n | n | n
CCCN(C)C[C@@H]1Oc2ncc(-c3cccnc3)cc2C(=O)N([C@@H](C)CO)C[C@@H]1C | n | n | n
CC(C)NC(=O)N[C@H]1C=C[C@@H](CC(=O)N2CCCCC2)O[C@H]1CO | x | n | n
COc1ccccc1C#Cc1ccc([C@@H]2[C@H](C#N)N(C(=O)C3CCCC3)[C@H]2CO)cc1 | n | x | n
N#C[C@H]1[C@H](c2ccc(C#Cc3ccccc3F)cc2)[C@H](CO)N1C(=O)c1cccnc1 | n | n | -87
COc1ccc(S(=O)(=O)N(C)C[C@H]2Oc3c(NC(=O)Nc4ccccc4)cccc3C(=O)N([C@@H](C)CO)C[C@@H]2C)cc1 | x | n | n
C[C@H]1CN([C@@H](C)CO)C(=O)c2cccc(NC(=O)Nc3ccc(F)cc3)c2O[C@@H]1CN(C)Cc1ccc(C(=O)Nc2ccccc2N)cc1 | n | x | -83
CCCN(C)C[C@H]1Oc2ncc(C#Cc3ccccc3OC)cc2C(=O)N([C@H](C)CO)C[C@H]1C | n | x | -87.3
C[C@@H]1CN([C@@H](C)CO)C(=O)c2cccc(NC(=O)Nc3ccc(C(F)(F)F)cc3)c2O[C@H]1CN(C)Cc1ccc(C(=O)Nc2ccccc2N)cc1 | n | x | -85
CCC(=O)N1CC2(C1)CN(Cc1cccc(Cl)c1)[C@H](CO)c1[nH]c3cc(OC)ccc3c12 | n | x | -89
COc1ccc2c3c([nH]c2c1)[C@H](CO)N(C(=O)C1CCC1)CC31CCN(C(=O)NC(C)C)CC1 | n | x | n
Cc1ccccc1S(=O)(=O)N(C)C[C@@H]1OCc2ccccc2-c2c(n(C)c3ccccc23)C(=O)N([C@@H](C)CO)C[C@H]1C | x | n | u
C[C@H](CO)N1C[C@H](C)[C@H](CN(C)C(=O)Nc2cccc3ccccc23)Oc2c(NC(=O)c3ccncc3)cccc2C1=O | n | n | n
